Measurements from PubChem BioAssay AID435030 (The Scripps Research Institute Molecular Screening Center, 2010).
Where “and” joins values, the source holds several entries; their conditions need not be identical. Identical values can stand only once. Among all 330,000 compounds or so, about 940 (0.28%) were called active. No stated cut-off is given here; in the data, active means inhibition above about 12%; inactive means the rest. The list comes from a sample in which actives are over-represented; it also holds similar structures and randomly drawn compounds. Some structures have more than one record in an assay (separate samples or runs), and their calls can disagree.

Assay: reduced growth of AddAB-expressing E. coli cells – absorbance, AddAB inhibitor project, primary screen (AID 435030);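 further: 0% = vehicle wells of infected cells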
Settings: E. coli expressing H. pylori AddAB, at 11.9 µM, stronger effect = higher value

For `CC(=O)c1c(C)n([O-])c2ccccc2[n+]1=O`, which inhibition is on record?
Its inhibition is 38.5% (active).

Which inhibition does the source give for `Cc1ccc(OCC(=O)c2cc(C)n(Cc3ccco3)c2C)c([N+](=O)[O-])n1` here?
Its inhibition is 3.36% (inactive).

With `O=C(CC(O)(C(F)(F)F)C(F)(F)F)Nc1ccc(Cl)c(Cl)c1` as the molecule, how does the inhibition read?
Its inhibition is 18.6% (active).

Which inhibition does the source give for `O=C(NC(Cc1ccccc1)C(=O)O)/C(=C\c1ccccc1)NC(=O)c1ccco1` (stereo not drawn) here?
The inhibition was 0.08% (inactive).

Which inhibition does the source give for `Cc1nc2ccccc2nc(=O)c1NNc1ccc([N+](=O)[O-])cc1` here?
The inhibition was 0.52% (inactive).

Which inhibition does the source give for `CCn1c(/C=C/c2ccc([N+](=O)[O-])o2)nc2ccccc2c1=O` here?
The inhibition was 17.8% (active).

With `O=C(Cn1cc(C(=O)c2cccs2)c2ccccc21)NCc1cccs1` as the molecule, how does the inhibition read?
Its inhibition is -0.41% (inactive).

Which inhibition does the source give for `O=C(C/C(=N\NC(=O)c1ccccc1Br)C(F)(F)F)c1cccs1` here?
Its inhibition is 0.69% (inactive).

Which inhibition does the source give for `O=C(Nc1cccc(O)c1)c1ccc(C(=O)c2ccccc2)o1` here?
The inhibition was 1.45% (inactive).

For `O=C(Nc1ccc(Br)cn1)c1ccc([N+](=O)[O-])cc1Cl`, which inhibition is on record?
Its inhibition is -0.17% (inactive).

Which inhibition does the source give for `COC(=O)c1oc2ccc(Br)cc2c1NC(C)=O` here?
The inhibition was -2.24% (inactive).

For `CC1CN(C(=S)Nc2ccccc2F)CC(C)O1` (stereo not drawn), which inhibition is on record?
The inhibition was -1.09% (inactive).

Which inhibition does the source give for `CS(=O)(=O)c1ccc(Cl)c(NC(=O)COC(=O)c2ncc(Cl)c(Cl)c2Cl)c1` here?
The inhibition was 1.36% (inactive).

Which inhibition does the source give for `C=CC(=O)OCCOCCOCCOCCOC(=O)C=C` here?
The inhibition was -0.85% (inactive).

With `Cc1cc(C)c(S(=O)(=O)N2CCCC2CNC(=O)c2ccc3c(c2)OCO3)c(C)c1` (stereo not drawn) as the molecule, how does the inhibition read?
The inhibition was 2.32% (inactive).

For `CO/N=C(\C(=O)N[C@@H]1C(=O)N2C(C(=O)O)=C(COC(C)=O)CS[C@H]12)c1csc(N)n1` (stereo in doubt), which inhibition is on record?
Its inhibition is 98.8% (active) and 99.7% (active) and -0.42% (inactive).

Which inhibition does the source give for `CC(C)(C)NC(=O)COC(=O)c1cc(Br)ccc1Cl` here?
The inhibition was 1.15% (inactive).

For `Cc1ccc(S(=O)(=O)c2ccc(Cl)cc2)cc1S(=O)(=O)NC(C(=O)O)C(C)C` (stereo not drawn), which inhibition is on record?
Its inhibition is 3.7% (inactive).

For `COC(=O)C1(C)NC(c2ccc(F)cc2)C2C(=O)N(c3ccccc3)C(=O)C21` (stereo not drawn), which inhibition is on record?
The inhibition was 1.16% (inactive).

Which inhibition does the source give for `O=C(/C=C/c1ccc([N+](=O)[O-])o1)NNC(=O)c1ccc(F)cc1` here?
Its inhibition is 97.8% (active).

Which inhibition does the source give for `CCC1CO/C(=C(\C(=C(Cl)Cl)N2CCOCC2)[N+](=O)[O-])N1` (stereo not drawn) here?
Its inhibition is 0.26% (inactive).

Which inhibition does the source give for `Brc1cnc(N2CCCC2)nc1N1CCCCC1` here?
Its inhibition is 2.22% (inactive).

Which inhibition does the source give for `Cc1cc([N+](=O)[O-])nn1CC(=O)Nc1ccc(Cc2ccncc2)cc1` here?
Its inhibition is -1.17% (inactive).
